# Most compounds without a hit are left out; they make up all but 2.1% or so of the library.
# VHR inh abs: blocks human VHR1 dual specificity phosphatase | AID 1654 | recombinant VHR phosphatase, pNPP absorbance | P51452 | 0.52% of 290,000 active | inhibition, % at 13.3 µM; in the data active = inhibition above about 50%
# Target sequence (P51452 whole entry, looked up): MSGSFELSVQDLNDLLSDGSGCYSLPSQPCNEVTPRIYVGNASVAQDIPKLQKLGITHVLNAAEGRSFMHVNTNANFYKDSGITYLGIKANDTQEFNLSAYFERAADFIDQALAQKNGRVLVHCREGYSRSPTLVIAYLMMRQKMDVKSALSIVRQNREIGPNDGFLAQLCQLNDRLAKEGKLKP
# PfHsp40 rescue: restores yeast growth despite PfHsp40 toxicity. S. cerevisiae expressing PfHsp40, growth rescue, ATP luminescence. growth rescue, % at 12.5 µM. 0.68% of 340,000 active. AID 504582; in the data active = growth rescue above about 28%, passing the limit was not always enough;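 note: yeast W303a lacking pdr1 and pdr3 grown in galactose medium; growth measured after three days at 30 °C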
# PrP UTR inh: suppresses PrP 5' UTR mRNA reporter expression. cell-based PrP 5' UTR mRNA reporter, plate reader. inhibition, % (test concentration not listed). 0.35% of 340,000 active. AID 488862; in the data active = inhibition above about 52%; note: 0 = median of the neutral control wells
# PrPC TRFRET: inhibitors of human cell surface prion protein PrPC | TR-FRET read-out | P04156 | 0.43% of 370,000 active | inhibition, % at 13.8 µM; in the data active = inhibition above about 24%; note: 0% = median of the test wells and 100% = reference compound wells
# BJeLR lethal: kills HRASV12-expressing BJeLR cells; BJeLR (HRASV12) viability, CellTiter-Glo ATP luminescence, 48 h; inhibition, % (concentration not given with the values); 0.17% of 300,000 active; in the data active = inhibition above about 50%
# MazF activator: increases E. coli MazEF RNase cleavage of RNA; P0AE70; FAM/BHQ RNA-DNA oligo cleavage fluorescence, 5 h; activation, % at 20 µM; 0.32% of 350,000 active; AID 504720; in the data active = activation above about 50%
# Target sequence (P0AE70 whole entry, looked up): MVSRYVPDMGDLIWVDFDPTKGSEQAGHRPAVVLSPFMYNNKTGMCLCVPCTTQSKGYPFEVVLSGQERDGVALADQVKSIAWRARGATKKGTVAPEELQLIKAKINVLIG
# * marks the source's active call; other numbers are inactive results; / = no result shown; + = active, no number.
SMILES,VHR inh abs,PfHsp40 rescue,PrP UTR inh,PrPC TRFRET,BJeLR lethal,MazF activator
O=C(CN1CCN(S(=O)(=O)c2ccc(F)cc2)CC1)Nc1ccnn1C1CCCC1,/,2,-20,0,/,-10
Cc1ccc(NC2CCCN(C(=O)CCN3CCOCC3)C2)cc1C (stereo not drawn),53*,-1,-14,5,8,-5
N#Cc1c(NC(=O)c2ccccc2)sc2c1CCCCC2,22,0,-24,-5,5,6
CC(C)(C)N1CC23CCC(C[C@@H]2C1=O)O3 (stereo partly drawn),/,-1,0,3,6,-2
CC1CCCCC1NC(=O)/C(C#N)=C/c1ccccc1F (stereo not drawn),-1,111*,-11,0,-7,-1
Cc1ccc(Sc2cc(C)nc(-c3ccccn3)n2)cc1,23,145*,-34,7,13,5
O=C(NC(=S)NCc1ccco1)c1cccc(Cl)c1,2,0,-2,8,0,/
Cc1cc(C)nc(SCc2cc(=O)c(OC(=O)c3ccc(S(=O)(=O)N(C)C)cc3)co2)n1,42,90*,-39,-3,-16,-3
O=C(CN1CCN(c2ccccn2)CC1)Nc1ccc(F)cc1,24,-1,-24,-2,1,3
CC1(C)OC(c2ccccc2)=C/C(=C/C=C2C(=O)NC(=S)NC2=O)O1,9,/,/,-3,-4,+
Cn1c2ccccc2c2cc(C(=O)O)ccc21,4,42*,-17,4,11,0
O=C(NCCCN1CCN(c2ccc(F)cc2)CC1)NCc1ccccc1,/,/,/,6,/,/
CCOc1ccc(NC(=O)Cn2sc3nc(C)cc(C)c3c2=O)cc1,5,74*,-14,/,-5,-37
COc1ccc(Nc2nc(N)nc(CSc3n[nH]c(-c4ccccc4)n3)n2)cc1,20,-1,-16,-5,4,-9
COc1ccc(S(=O)(=O)n2ccc(-c3cnc(-c4ccccc4)s3)n2)cc1,23,2,-36,-89,-11,-7
N#C/C(=C(/O)c1ccc([N+](=O)[O-])o1)c1nc2ccccc2[nH]1,3,0,-11,3,-13,141*
CCCNC(=O)c1ccc2c(=O)c(O)c(C)[nH]c2c1,22,1,-10,-2,9,10
CCN(CC)S(=O)(=O)c1cccc(C(=O)N/N=C/c2ccc(O)c(O)c2O)c1,5,202*,-5,4,/,25
O=C(COC(=O)C1CC2CCCC(C1)C2=O)Nc1ccc(Cl)cn1 (stereo not drawn),/,0,-4,-4,/,4
CCCc1ccc2oc(C(=O)NCCc3cnn(C)c3)c(C)c2c1,22,3,-69,8,5,0
COc1cc(NC(=O)CCc2nnc3ccc(N4CCN(C)CC4)nn23)cc(OC)c1,52*,-1,-17,7,8,6
CCOC(=O)c1ccc(NC(=O)CCc2nc(-c3ccccc3Cl)no2)cc1,-6,34*,-20,2,7,-2
CCOC1=C2[C@@H](CN(S(=O)(=O)c3ccc(C)cc3)[C@H]2c2ccccc2)[C@H]2C(=O)N(c3ccccc3)C(=O)[C@H]2C1,/,/,/,0,/,/
Cc1ccc(CNC(=O)CN2C(=O)NC(C)(c3ccccc3Cl)C2=O)cc1 (stereo not drawn),53*,2,-3,7,1,-2
CCOc1ccccc1/C=N/NC(=O)c1cccc(S(=O)(=O)N(CC)CC)c1,-1,0,3,5,-3,8
SMILES,VHR inh abs,PfHsp40 rescue,PrP UTR inh,PrPC TRFRET,BJeLR lethal,MazF activator
Cc1ccc(C(=O)N2C(=O)C(c3ccccc3)Oc3ccccc32)cc1 (stereo not drawn),-2,110*,13,4,8,-10
Cc1ccsc1/C=N/NC(=O)c1nnn(-c2nonc2N)c1C,56*,10,-2,-6,0,5
CC(C)(Cc1ccc(O)cc1)NC(=O)SCc1ccccc1,51*,2,-20,-1,2,5
CC(=O)Nc1ccc(C(=O)N2CCCCC2c2cc(C(=O)Nc3ccccc3Cl)no2)cc1 (stereo not drawn),/,/,/,-2,/,/
CCc1nc2c(OCc3ccc(OC(F)F)cc3)cccn2c1N(C)C(=O)c1ccco1,/,/,/,-1,/,/
Nc1cc(Cl)ccc1N1CCCCC1,-4,-1,-31,2,11,5
O=C(COC(=O)c1ccc([N+](=O)[O-])o1)Nc1ccc(N2CCOCC2)cc1,/,95*,-5,-20,/,1
O=C(CN1CCCc2ccccc21)NCc1ccccc1F,/,/,/,3,/,/
O=C(/C=C/c1ccco1)NC(=S)Nc1ccccc1N1CCCC1,56*,59*,-4,-1,-9,10
COC(=O)c1[nH]c2c(c1C)C(=O)CC(c1cc(OC)c(OC)c(OC)c1)C2 (stereo not drawn),52*,1,-6,14,-1,3
Cc1nn(CCC(N)=S)c2nc(-c3cccs3)cc(C(F)(F)F)c12,-26,223*,-19,-9,-5,-8
O=C(O)Cc1sc(NC2CCCCC2)nc1-c1ccc(Cl)cc1,1,0,-19,-4,-11,2
Fc1cccc2sc(Nc3nnc(-c4ccco4)o3)nc12,-22,74*,-55,12,3,-5
Cc1cc(Br)c(NC(=O)CSc2n[nH]c(N)n2)c(Br)c1,/,0,-19,6,/,2
O=C(NC1CC2CCCC(C1)N2Cc1ccccc1)c1cccc(F)c1 (stereo not drawn),56*,0,0,-7,-5,18
Cc1ccc(-n2c(N)c(C#N)c(-c3ccccc3)c(C#N)c2=O)cc1,35,0,-13,2,2,4
O=C(CCc1ccc(O)c(O)c1)N/N=C/c1ccc2c(c1)OCO2,18,-1,-3,-7,-3,3
O=C(N/C=C/c1ccccc1)c1ccccc1,/,0,-41,-2,4,2
Clc1ccc(C(Cn2ccnc2)OCc2csc3c(Cl)cccc23)c(Cl)c1 (stereo not drawn),/,80*,4,-2,/,-6
Cn1nc(C(C)(C)C)cc1NC(=O)C1(C)CCN1C(=O)CC(c1ccccc1)c1ccccc1 (stereo not drawn),/,/,/,10,/,/
CN(C)S(=O)(=O)N(CC(=O)Nc1ccc(S(=O)(=O)N2CCCC2)cc1)c1ccccc1,4,-1,-6,4,8,1
Cc1cc(C)cc(C(=O)NC(CC(N)=O)c2ccc(N3CCCCCC3)c([N+](=O)[O-])c2)c1 (stereo not drawn),21,1,-26,2,-11,1
CCOC(=O)/C=c1/s/c(=C\c2c(OC)ccc3ccccc23)c(=O)n1CC(=O)NCC1CCCO1 (stereo not drawn),/,2,8,-2,/,184*
O=C(COc1ccc([N+](=O)[O-])cc1)Nc1ccc(C(=O)NCc2cccnc2)cc1,27,1,-13,0,63*,1
